This note sets out measurements from PubChem BioAssay (Tox21).

The structures appear in SMILES notation. Results filed as inconclusive are left out. Calls of active or inactive are those of the source. Unless noted, the call rests on the fitted dose curve; in most records, active means well fitted curve in the direction sought with a large enough effect in the repeat runs; inconclusive means weak or mixed curves; inactive means no such curve, though single readings can be large; an effect the other way counts as inactive or inconclusive.

The nature of assay [1]: qHTS assay to identify small molecule antagonists of the glucocorticoid receptor (GR) signaling pathway - cell viability counter screen (AID 720693; further: nearly all actives have a fitted effect of over 55% in size). (qHTS replaces the single test concentration by a dilution series.)
Assay [2] is described as follows: qHTS assay for identifying genotoxic compounds that show differential cytotoxicity against isogenic chicken DT40 cell lines with known DNA damage response pathways - Rev3 mutant cell line (AID 743014). Further: nearly all actives have a fitted effect of over 55% in size. Further: potency means the concentration at half of the fitted maximal effect.
A short description of assay [3]: qHTS assay for identifying genotoxic compounds that show differential cytotoxicity against isogenic chicken DT40 cell lines with known DNA damage response pathways - Rad54/Ku70 mutant cell line (AID 743015). Further: nearly all actives have a fitted effect of over 60% in size. Further: potency means the concentration at half of the fitted maximal effect.
Assay [4] in a line: qHTS assay to identify small molecule antagonists of the androgen receptor (AR) signaling pathway - cell viability counter screen (AID 743033; further: nearly all actives have a fitted effect of over 45% in size).
Assay [5] can be described thus: qHTS assay to identify small molecule antagonists of the androgen receptor (AR) signaling pathway using the MDA cell line - cell viability counter screen (AID 743041; further: nearly all actives have a fitted effect of over 45% in size). An outline of the steps:
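Same-well cytotoxicity was assessed by CellTiter-Fluor in MDA-kb2 AR-luc cells after 16 h of compound treatment under R1881 agonism.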

Assay [6] can be described thus: qHTS assay for identifying genotoxic compounds that show differential cytotoxicity against isogenic chicken DT40 cell lines with known DNA damage response pathways - wild type cell line (AID 743012). Further: nearly all actives have a fitted effect of over 60% in size. Further: potency means the concentration at half of the fitted maximal effect. Summed up:
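Using parental DT40 (300 cells/well), compounds delivered in DMSO incubate 40 h at 37 C/5% CO2. CellTiter-Glo reagent then stands 30 min at room temperature, and luminescence gives cell viability.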

Assay [7] has as its target Androgen receptor (Homo sapiens) (UniProt P10275). Kind of assay: qHTS assay to identify small molecule antagonists of the androgen receptor (AR) signaling pathway (AID 743035; active means well fitted inhibition curve with a large enough effect in the signal ratio in the repeat runs, not every such curve was filed as active; the % refers to the signal ratio). An outline of the steps: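 Using qHTS, AR-UAS-bla GripTite HEK293 cells received compound, then R1881, and were cultured 16 h at 37C/5% CO2 before a 2 h room-temperature LiveBLAzer B/G FRET substrate step and fluorescence measurement.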

For assay [8] the target is unchanged. Kind of assay: qHTS assay to identify small molecule agonists of the androgen receptor (AR) signaling pathway (AID 743036; active means well fitted activation curve with a large enough effect in the signal ratio in the repeat runs, with a control signal flat, not every such curve was filed as active; the % refers to the signal ratio). Summed up: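 Cell-based FRET reporter assay: HEK293 line with a UAS-beta-lactamase construct, compounds added in DMSO, 16 h exposure at 37C, then 2 h substrate step at room temperature and fluorescence intensity read.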
Assay [9] shares this target. Description: qHTS assay to identify small molecule agonists of the androgen receptor (AR) signaling pathway using the MDA cell line (AID 743040; further: nearly all actives have a fitted effect of over 20% in size). Summed up: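 Human breast carcinoma MDA-kb2 reporter cells (MMTV-luc, AR/GR elements) were treated for 16 h at 37C in 0% CO2 following a 5 h settling period. Signal was quantified by ONE-Glo luminescence.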
For assay [10] the target is unchanged. Description: qHTS assay to identify small molecule antagonists of the androgen receptor (AR) signaling pathway using the MDA cell line (AID 743042; further: nearly all actives have a fitted effect of over 55% in size). An outline of the steps:
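MDA-kb2 breast carcinoma cells carrying MMTV-luciferase (AR/GR responsive) were co-treated with compounds and the agonist R1881 for 16 h at 37C. Inhibition read as ONE-Glo luminescence; CellTiter-Fluor fluorescence measured in parallel for cytotoxicity.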

Androgen receptor (Homo sapiens), sequence (P10275 whole entry, looked up): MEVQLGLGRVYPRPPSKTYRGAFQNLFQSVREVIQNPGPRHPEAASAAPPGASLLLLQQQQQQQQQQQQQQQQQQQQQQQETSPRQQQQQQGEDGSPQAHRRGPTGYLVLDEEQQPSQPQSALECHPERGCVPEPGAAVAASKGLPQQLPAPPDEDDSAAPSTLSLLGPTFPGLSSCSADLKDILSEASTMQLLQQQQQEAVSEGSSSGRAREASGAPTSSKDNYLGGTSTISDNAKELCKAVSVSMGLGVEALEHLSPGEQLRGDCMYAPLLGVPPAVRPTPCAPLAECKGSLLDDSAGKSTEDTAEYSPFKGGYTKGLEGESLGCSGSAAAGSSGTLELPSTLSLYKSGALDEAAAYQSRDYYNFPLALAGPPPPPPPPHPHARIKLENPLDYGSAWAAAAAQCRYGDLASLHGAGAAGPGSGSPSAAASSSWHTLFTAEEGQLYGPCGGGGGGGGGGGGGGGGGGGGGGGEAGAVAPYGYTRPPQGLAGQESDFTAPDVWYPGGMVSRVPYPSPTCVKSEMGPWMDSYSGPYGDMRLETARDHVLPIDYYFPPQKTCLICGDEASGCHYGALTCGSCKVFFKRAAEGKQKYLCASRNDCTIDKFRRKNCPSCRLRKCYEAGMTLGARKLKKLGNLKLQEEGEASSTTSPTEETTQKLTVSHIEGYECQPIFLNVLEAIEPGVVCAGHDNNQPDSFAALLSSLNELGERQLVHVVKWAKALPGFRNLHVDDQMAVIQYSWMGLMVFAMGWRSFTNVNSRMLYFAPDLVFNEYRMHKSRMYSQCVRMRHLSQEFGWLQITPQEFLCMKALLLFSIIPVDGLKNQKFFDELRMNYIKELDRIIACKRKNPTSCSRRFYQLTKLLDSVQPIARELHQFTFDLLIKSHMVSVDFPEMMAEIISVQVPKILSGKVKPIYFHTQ

With `CCN[C@@H](C)Cc1cccc(C(F)(F)F)c1`, the Potency result in [1], in [4] and in [5] was “inactive” throughout. Moreover, the Potency is 16.9 µM (active) in assay [2] and 21.3 µM (active) in assay [3].

For the compound `CCOC(=O)Nc1cccc(OC(=O)Nc2ccccc2)c1`, the Potency result in assay [1], in assay [6], in [3], in assay [4] and in [5] was “inactive” each time.

With `N#CC(Br)(Br)C(N)=O`, the Potency result in [1] was “inactive”. Besides, the Potency in [2] and in [3] was 61.1 µM (active) throughout.

Turning to `NC1(c2ccccc2)CCCCC1`, the Potency entry in assay [1], in assay [4] and in assay [5] was “inactive” throughout. Besides, the Potency in assay [6] was 60.6 µM (active).

As to `CS(=O)(=O)c1ccc(C(=O)C2C(=O)CCCC2=O)c(Cl)c1COCC(F)(F)F`, the Potency entry in assay [1], in assay [6], in [3], in [4] and in assay [5] was “inactive” each time.

Consider `CCN[C@H](C)Cc1cccc(C(F)(F)F)c1`, for which the Potency entry in [1], in assay [4] and in assay [5] was “inactive” each time. Further, the Potency in assay [2] is 30.5 µM (active); in assay [3] it was 54.3 µM (active).

For `COC1=CC(=O)O[C@@H](/C=C/c2ccccc2)C1`, the Potency entry in assay [1], in assay [6], in assay [3], in [4] and in assay [5] was “inactive” each time.

For the compound `O=CCCl`, the Potency result in assay [1], in [4] and in assay [5] was “inactive” each time. For the same compound, the Potency in [2] was 0.217 µM (active); in assay [3] it was 27.3 µM (active).

Consider `COP(=O)(O)OC`, for which the Potency entry in [1], in assay [2], in [3], in [4], in assay [7] and in assay [5] was “inactive” throughout. The Potency entry in assay [10] is “inactive”. The compound was called inactive in assay [8] and in assay [9].

For `CCOP(=S)(OCC)Oc1ccc(Cl)cc1Cl`, the Potency result in assay [1], in assay [2], in assay [3], in assay [4] and in assay [5] was “inactive” in each case.

On to `CCC(=O)c1ccc(Cl)cc1`, for which the Potency entry in [1], in assay [2], in assay [3], in assay [4] and in [5] was “inactive” in each case.

With `N[C@@H]1C[C@H]1c1ccccc1`, the Potency entry in [1], in [2], in [3], in assay [4], in [7] and in assay [5] was “inactive” throughout. In assay [10], the Potency entry is “inactive”. In addition, the compound was classed as inactive in assay [8] and in [9].

On to `ClCCCCl`, for which the Potency result in [1], in [2], in assay [3], in assay [4] and in [5] was “inactive” in each case.

For `CNC(=O)NC(O)C(Cl)(Cl)Cl` (stereo unspecified), the Potency result in assay [1], in assay [2], in assay [3], in [4], in assay [7] and in assay [5] was “inactive” throughout. Moreover, the Potency entry in [10] is “inactive”. The call in [8] and in assay [9] was inactive.

With `O=C(Cl)c1ccccc1`, the Potency entry in assay [1], in assay [2], in [3], in [4] and in [5] was “inactive” in each case.

Turning to `CC(=O)OCC1=C(C(=O)O)N2C(=O)[C@@H](N)[C@H]2SC1`, the Potency entry in [1], in assay [2], in assay [3], in [4] and in assay [5] was “inactive” throughout.

Take `CCN(CCO)CCO`: the Potency entry in assay [1], in assay [6], in assay [3], in assay [4] and in assay [5] was “inactive” throughout.

As for `CCOC(=O)COc1ccc(Cl)cc1Cl`, the Potency entry in assay [1], in assay [2], in assay [3] and in [4] was “inactive” in each case.

On to `c1cncc([C@@H]2CCCCN2)c1`, for which the Potency result in assay [1], in [6], in assay [3], in assay [4] and in [5] was “inactive” throughout.

Turning to `C=CC1(C)OC(=O)N(c2cc(Cl)cc(Cl)c2)C1=O` (stereo unspecified), the Potency result in assay [1], in assay [6], in assay [4] and in assay [5] was “inactive” each time. The Potency in assay [3] is 61.1 µM (active).

On to `O=[N+]([O-])CCO`, for which the Potency entry in [1], in [6], in [3], in assay [4] and in assay [5] was “inactive” in each case.

`O=C1CCCCC1Cl` (stereo unspecified): the Potency entry in assay [1], in assay [2], in assay [3], in assay [4] and in assay [5] was “inactive” each time.

For `Cn1c(N)nc2c3cccnc3ccc21`, the Potency entry in assay [1], in assay [6], in assay [3], in [4] and in assay [5] was “inactive” each time.

Regarding `CN(C)CCN(C)C`, the Potency result in [1], in assay [2], in assay [3], in [4] and in [5] was “inactive” throughout.

In the case of `ClC(Cl)(Cl)Cl`, the Potency entry in assay [1], in [2], in [3], in assay [4] and in [5] was “inactive” throughout.

As for `CN1COCN(Cc2cnc(Cl)s2)/C1=N\[N+](=O)[O-]`, the Potency result in assay [1], in assay [6], in assay [3], in assay [4] and in assay [5] was “inactive” each time.

`CCOC(=O)N(C)N=O`: the Potency result in [1], in [6], in [4] and in assay [5] was “inactive” in each case.

Turning to `CC[C@H](O)C(C[C@H](C)N(C)C)(c1ccccc1)c1ccccc1`, the Potency result in [1], in [4] and in assay [5] was “inactive” each time. In assay [6], the Potency is 62.3 µM (active).

In the case of `CCN[C@@H](C)Cc1ccccc1`, the Potency entry in assay [1], in assay [6], in [4], in [7], in assay [5] and in [10] was “inactive” throughout. The result in [8] and in assay [9] was inactive.

`CCCOc1nn(C(=O)NS(=O)(=O)c2ccccc2C(=O)OC)c(=O)n1C`: the Potency entry in assay [1], in [6], in assay [3], in [7], in [5] and in [10] was “inactive” throughout. Further, the compound was classed as inactive in assay [8] and in assay [9].

Take `O=C(O)C(F)(F)C(F)(F)C(F)(F)C(F)(F)C(F)(F)C(F)(F)F`: the Potency result in [1], in [2], in [3], in [4] and in assay [5] was “inactive” in each case.

In the case of `N#CN`, the Potency result in assay [1], in assay [2], in assay [3], in [4] and in assay [5] was “inactive” in each case.

On to `COc1ccccc1OC`, for which the Potency entry in [1], in assay [2], in [3], in assay [4] and in [5] was “inactive” in each case.

Take `CCOC(=O)CCl`: the Potency result in [1], in assay [2], in [3], in assay [4] and in assay [5] was “inactive” each time.

Turning to `c1ccc2c(c1)CCNC2`, the Potency result in [1], in assay [2], in [3], in [4] and in assay [5] was “inactive” in each case.

With `CCCC(C)C1(CC)C(=O)N=C(S)NC1=O` (stereo unspecified), the Potency result in assay [1], in assay [2], in assay [3], in assay [4] and in assay [5] was “inactive” each time.

For the compound `COc1cccc(C=O)c1`, the Potency entry in [1], in assay [2], in [3], in assay [4] and in assay [5] was “inactive” throughout.

As to `CCOP(=S)(OCC)SCCl`, the Potency entry in assay [1], in [2], in assay [3], in assay [4], in [7] and in assay [5] was “inactive” throughout. The Potency result in [10] was “inactive”. Besides, the call in assay [8] and in assay [9] was inactive.

In the case of `O=C1CC(=O)NC(=O)N1`, the Potency entry in [1], in [2], in assay [3], in [4] and in assay [5] was “inactive” in each case.
